Experimental data from the supplement of paper PMC10646978.
± gives the standard deviation.

Assays:
Details in all cases: modulator concentration 10 µM
[1] = system: RAW-Dual (murine macrophage reporter line); test: NF-kB reporter (SEAP) activity fold change vs agonist alone; higher = enhanced NF-kB activity
Outline: (§1)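 RAW-Dual murine macrophage reporter cells were seeded at 50 000 per well in 384-well plates and pre-incubated 1 hour at 37 °C with compound pin-transferred to 10 μM final. After 1 hour, a PRR agonist was added and cells incubated overnight. Supernatant NF-κB (SEAP, QUANTI-Blue, 620 nm absorbance) and IRF (Lucia luciferase, QUANTI-Luc, luminescence) signals were divided by the mean agonist-only control on the same plate to give fold change. Two replicate plates were averaged, with errors by propagation.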

[2] = system: RAW-Dual (murine macrophage reporter line); test: IRF reporter (Lucia luciferase) activity fold change vs agonist alone; higher = enhanced IRF activity
Outline: as §1

[3] = system: RAW-Dual (murine macrophage reporter line); test: viability score (confluency relative to resting cells, overnight) (fraction); higher = more viable, active = viable (0.7 or more)
Outline: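 A compound met the cutoff when both of two confluency masks exceeded 70% of resting cells. Those masks were made with IncuCyte software from IncuCyte images of RAW-Dual macrophages treated overnight at 10 μM final. This is the basis of the viability score, which is confluency relative to resting cells.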

[4] = agonist: CpG ODN 1826 0.5 ug/mL

SMILES	NF-kB reporter [1, 4]	NF-kB reporter ([1]; agonist: LPS 0.1 ug/mL)	NF-kB reporter ([1]; agonist: MPLA […])	IRF reporter ([2]; agonist: 3'3'-cGAMP 10 ug/mL)	IRF reporter ([2]; agonist: LPS 0.1 ug/mL)	IRF reporter ([2]; agonist: MPLA […])	viability score [3]
O=C(c1csc(-c2ccccc2)n1)N1CCCN(C2CCC2)CC1	0.763 ± 0.041	1.17 ± 0.094	0.937 ± 0.063	0.927 ± 0.081	1.19 ± 0.13	1.24 ± 0.12	1.01 (active)
CCOC(=O)c1c(N)sc(C(=O)N2CCCC(C(N)=O)C2)c1C (configuration not stated)	0.442 ± 0.15	0.873 ± 0.095	0.356 ± 0.17	0.982 ± 0.039	2.11 ± 0.89	1.79 ± 0.39	0.932 (active)
C=CCNC1=C2C[C@@H](C)C[C@H](OC)[C@H](O)[C@@H](C)/C=C(\C)[C@H](OC(N)=O)[C@@H](OC)/C=C\C=C(/C)C(=O)NC(=CC1=O)C2=O	0.174 ± 0.0095	0.215 ± 0.021	0.413 ± 0.042	1.63 ± 0.15	3.81 ± 0.34	3.4 ± 0.71	0.493 (inactive)
CC1=NN(c2ccc(S(N)(=O)=O)cc2)C(=O)C1=Cc1ccc(C)s1	1.09 ± 0.074	1.08 ± 0.072	1.33 ± 0.14	0.868 ± 0.033	1.86 ± 0.15	1.54 ± 0.14	0.981 (active)
CCn1cc(C(=O)NN)c(=O)c2cc(F)c(N3CCCCCC3)cc21	0.966 ± 0.076	0.98 ± 0.091	0.979 ± 0.12	0.965 ± 0.035	1.29 ± 0.11	1.19 ± 0.12	1.01 (active)
CC1=C(C(=O)OCCN(Cc2ccccc2)c2ccccc2)C(c2cccc([N+](=O)[O-])c2)C(P2(=O)OCC(C)(C)CO2)=C(C)N1 (configuration not stated)	0.86 ± 0.2	0.475 ± 0.024	0.543 ± 0.034	0.555 ± 0.028	0.917 ± 0.15	0.736 ± 0.074	1 (active)
O=[N+]([O-])c1ccc(C=Nc2sc3c(c2-c2nc4ccccc4s2)CCCC3)cc1	0.94 ± 0.059	0.955 ± 0.059	0.983 ± 0.057	0.94 ± 0.04	1.2 ± 0.12	0.93 ± 0.089	1 (active)
CC(C)(C)c1cc(NCc2ccccn2)n2ncc(-c3ccc(Cl)cc3)c2n1	0.256 ± 0.019	0.477 ± 0.032	0.79 ± 0.025	0.296 ± 0.028	0.962 ± 0.12	3.1 ± 0.86	0.978 (active)
Brc1ccc(-c2nc(-c3ccccc3)cc(N3CCOCC3)n2)cc1	1.05 ± 0.089	1.01 ± 0.066	1.01 ± 0.039	0.961 ± 0.097	1.11 ± 0.1	1.09 ± 0.16	1 (active)
CN1C[C@@H]2c3ccccc3Oc3ccc(Cl)cc3[C@H]2C1.O=C(O)/C=C\C(=O)O	0.164 ± 0.03	0.821 ± 0.14	0.908 ± 0.14	0.475 ± 0.044	0.914 ± 0.088	1.07 ± 0.13	0.252 (inactive)
Cn1cnc2c(F)c(Nc3ccc(Br)cc3Cl)c(C(=O)NOCCO)cc21	0.288 ± 0.015	0.124 ± 0.0099	0.183 ± 0.013	0.852 ± 0.061	3.68 ± 0.24	2.42 ± 0.19	0.684 (inactive)
CC(C)(C)c1ccc(=O)n(CC2CN(S(C)(=O)=O)C2)n1	0.983 ± 0.097	1.13 ± 0.095	0.918 ± 0.092	1.02 ± 0.058	1.15 ± 0.1	1.1 ± 0.34	1.01 (active)
CCOC(=O)C1=C(N)OC(C)=C(C(=O)OC)C1c1cccnc1 (configuration not stated)	1.16 ± 0.085	1.11 ± 0.081	1.16 ± 0.074	1.21 ± 0.04	1.12 ± 0.12	1.09 ± 0.095	0.988 (active)
CCN(CC)CCNc1ccc(CO)c2sc3ccccc3c(=O)c12 [Prestw-355]	0.178 ± 0.01	0.705 ± 0.065	1.09 ± 0.14	0.408 ± 0.024	0.964 ± 0.13	1.97 ± 0.17	0.907 (active)
CNC(=O)C(=O)Nc1cc(Cl)ccc1C	1.07 ± 0.18	1 ± 0.078	0.912 ± 0.08	1.01 ± 0.042	1.25 ± 0.15	1.3 ± 0.19	1 (active)
CNC(=O)[C@@H](NC(=O)[C@H](CC(C)C)[C@H](O)C(=O)NO)C(C)(C)C	1.29 ± 0.097	1.15 ± 0.13	0.996 ± 0.021	0.868 ± 0.048	0.983 ± 0.11	1 ± 0.13	1.01 (active)
CC(=O)N1CC(c2ccc(OC(C)C)cc2)CC1=O (configuration not stated)	1.07 ± 0.23	1.04 ± 0.084	0.961 ± 0.088	1.05 ± 0.03	1.22 ± 0.15	1.36 ± 0.16	0.999 (active)
CC1CCc2nc(NC(=O)C3CCCN3S(C)(=O)=O)sc2C1 (configuration not stated)	0.812 ± 0.037	1.03 ± 0.082	1.08 ± 0.057	0.983 ± 0.045	1.35 ± 0.27	1.44 ± 0.48	0.964 (active)
COc1cc(/C=C/C(=O)/C=C(O)/C=C/c2ccc(O)c(OC)c2)ccc1O	0.662 ± 0.16	1.14 ± 0.32	2.02 ± 0.15	0.0871 ± 0.0028	0.279 ± 0.091	0.517 ± 0.041	0.272 (inactive)
Cc1c(C(=O)OC(C)C)sc(NC(=O)C(F)(F)F)c1C(=O)OC(C)C	1.4 ± 0.08	1.01 ± 0.076	1.05 ± 0.032	0.781 ± 0.028	0.937 ± 0.067	1.19 ± 0.22	0.993 (active)
CCOC(=O)C(CCCOc1c(C)cc(Cl)cc1C)C(=O)OCC	0.961 ± 0.078	0.909 ± 0.069	1.08 ± 0.086	0.985 ± 0.04	0.95 ± 0.045	1.22 ± 0.17	0.997 (active)
Cc1c(C)n2c3c(=O)n(Cc4ccccc4F)c(=O)n(C)c3nc2n1CCCN1CCOCC1	0.843 ± 0.062	1.1 ± 0.087	0.958 ± 0.052	1.11 ± 0.089	1.06 ± 0.14	1.05 ± 0.37	1.01 (active)
COC(=O)C1C(=O)CC(C)(O)C(C(=O)OC)C1c1ccc2c(c1)OCO2 (configuration not stated)	1.03 ± 0.088	1.08 ± 0.081	0.958 ± 0.085	1 ± 0.038	1.57 ± 0.16	1.14 ± 0.11	0.989 (active)
NCC(O)CNCCc1ccccc1 (configuration not stated)	0.782 ± 0.067	1.02 ± 0.13	1.22 ± 0.069	0.575 ± 0.021	1.12 ± 0.12	1.02 ± 0.093	1 (active)
Br.CCCc1cc(-c2nc(-c3ccc(C)cc3)cs2)ccn1	1.09 ± 0.18	1.24 ± 0.12	1.08 ± 0.15	1.04 ± 0.069	1.3 ± 0.22	1.65 ± 0.32	0.993 (active)
COc1ccc(C=CC(=O)Nc2ccc([N+](=O)[O-])cc2)cc1Br	1.06 ± 0.17	0.991 ± 0.14	0.905 ± 0.11	0.996 ± 0.044	1.28 ± 0.18	1.43 ± 0.42	1.01 (active)
